Measurements reported in PubChem BioAssay AID652067 (The Scripps Research Institute Molecular Screening Center, 2013).
The campaign covered roughly 370,000 compounds. About 5,400 (1.5%) were called active. This is one part of a sample in which actives are shown more often than they occur. Values without a mark were called inactive.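 How the source made its calls: active means activation above the mean of all tested compounds plus 3 SD (cut at about 5.5% in these data); inactive means the rest.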

These compounds were tested on DAF-12 nuclear receptor (Haemonchus contortus) (assay: H. contortus DAF-12 nuclear receptor activators, primary screen, cell-based, luminescence, HEK293, lit1-tk-luc reporter (AID 652067;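 further: 100% = response to 3 µM Δ7-dafachronic acid high control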)). Settings: HEK293 hcDAF-12 lit1-tk-luc reporter, at 6.8 µM, active compounds read high.
`COc1ccc(C(=O)C2CN(C)CC2C(=O)c2ccc(OC)cc2)cc1` (stereo not given) was tested, and the activation was 8.46% (active). Work on `CCCCCn1c(=O)c(C(=O)NCc2ccccc2)c(O)c2ccccc21` yielded an activation of -0.29%. `CN1CCN(/N=C/c2c[nH]c3ccccc23)CC1` gave an activation of 1.53%. Compound `CNP1(NC)=Nc2nn(-c3ccccc3)c(N)c2C(c2ccccc2)=N1` has an activation of -1.95%. Work on `CN(C)CC1CCCCC1OC(=O)c1ccc(Cl)c(Cl)c1` (stereo not given) yielded an activation of 0.25%. For `Cc1cc(C)c2c(c1)NP(=S)(c1ccccc1)N2` (stereo not given), the activation was 4.47%. For `CCCCCn1c(=O)c(C(=O)Nc2c(C)n(C)n(-c3ccccc3)c2=O)c(O)c2ccccc21`, the activation was -0.09%. For `CCC/C(=N\O)c1c[nH]c2ccccc12`, the activation was 6.34% (active). Work on `COc1ccc(C(=O)CC2C(=O)N(C)C(=O)N(C)C2=O)cc1` yielded an activation of 0.97%. Work on `Cc1ccc(C2CN(C)CC2C(=O)c2ccc(F)cc2)cc1` (stereo not given) yielded an activation of 0.06%. `CN(c1ccccc1)c1ccc([N+](=O)[O-])c2nonc12` showed an activation of -1.36%. With `Cc1ccccc1CCC[C@@H](CC1CCCCC1)CN(C)C(=O)Oc1ccccc1` the activation was 4.88%. Work on `CCOc1ccc(C2SCC(=O)Nc3c2c(C)nn3C2CCOC(C)(C)C2)cc1` (stereo not given) yielded an activation of -2.48%. For `O=C(CCN1CCCCC1)NCC(=O)Nc1ccc(Br)cc1C(=O)c1ccccc1`, the activation was -0.6%. In the case of `COc1ccc2c(c1)NP(=S)(c1ccccc1)N2` (stereo not given), the activation is reported as 13.1% (active). In the case of `COc1ccc(-c2nc(CS(=O)CC(=O)N3CCC4(CC3)OCCO4)c(C)o2)cc1` (stereo not given), the activation is reported as -0.05%. Compound `CO[C@H]([C@H](C)/C=C/N(C)C=O)[C@@H](C)C(=O)CC[C@H](C)[C@H](O)[C@H](C)[C@H]1OC(=O)/C=C/C(C)=C/[C@H](O)[C@H](OC)C[C@@H]2C=CC[C@@H](C[C@H](OC)[C@@]3(CO3)[C@@H](OC)C[C@@H](OC)[C@@H]1C)O2` has an activation of 0.14%. In the case of `CCCCn1c(=O)c(C(=O)Nc2ccccc2Cl)c(O)c2ccccc21`, the activation is reported as 5.68% (active). `CS(=O)(=O)N1CCC2CCNC2C1` (stereo not given) gave an activation of -0.6%. For `COP(=O)(Sc1ccccc1)C(Cc1ccccc1)NC(=O)OCc1ccccc1` (stereo not given), the activation was -1.13%.
